According to PubChem BioAssay (NCI):
This is part of a sample that, as a whole, favours compounds with a hit. Of some 83,000 tested, about 20% had one in any assay.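 For each line, cells grew in 96-well plates with the test compound present at a single concentration for 48 hours.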 Unmarked numbers belong to inactive results. Calls of active or inactive are those of the source. Rule for the calls: active = growth percent below 10; inactive = the rest.

Tests used:
Test in all cases: NCI-60 one-dose screen, 48 h (100 = growth as untreated, 0 = no growth, -100 = all killed)
Settings in all cases: 10 µM unless noted
DU-145 prostate = test system: DU-145 prostate
MALME-3M melanoma = test system: MALME-3M melanoma
MDA-MB-231 breast = test system: MDA-MB-231 breast
RXF 393 renal = test system: RXF 393 renal
SF-268 CNS = test system: SF-268 CNS
SF-295 CNS = test system: SF-295 CNS
SF-539 CNS = test system: SF-539 CNS
UACC-257 melanoma = test system: UACC-257 melanoma
M14 melanoma = test system: M14 melanoma
HCT-15 colon = test system: HCT-15 colon
HT29 colon = test system: HT29 colon
SNB-75 CNS = test system: SNB-75 CNS
SNB-19 CNS = test system: SNB-19 CNS
U251 CNS = test system: U251 CNS
PC-3 prostate = test system: PC-3 prostate
SK-MEL-5 melanoma = test system: SK-MEL-5 melanoma
UACC-62 melanoma = test system: UACC-62 melanoma
LOX IMVI melanoma = test system: LOX IMVI melanoma
SK-MEL-28 melanoma = test system: SK-MEL-28 melanoma
K-562 leukemia = test system: K-562 leukemia

Structure (SMILES)	growth (DU-145 prostate)	growth (MALME-3M melanoma)	growth (MDA-MB-231 breast)	growth (RXF 393 renal)	growth (SF-268 CNS)	growth (SF-295 CNS)	growth (SF-539 CNS)	growth (UACC-257 melanoma)	growth (M14 melanoma)	growth (HCT-15 colon)	growth (HT29 colon)	growth (SNB-75 CNS)	growth (SNB-19 CNS)	growth (U251 CNS)	growth (PC-3 prostate)	growth (SK-MEL-5 melanoma)	growth (UACC-62 melanoma)	growth (LOX IMVI melanoma)	growth (SK-MEL-28 melanoma)	growth (K-562 leukemia)
CCC(CC)CC1(C)CC2(C)CCOC2OO1 (stereo not given)	107%	112%	100%	111%	110%	101%	99.1%	98%	115%	104%	100%	98.8%	103%	102%	99.8%	98.5%	95.4%	102%	109%	–
O=C(Nc1ccc(Br)cc1)c1cc(Br)cc(Br)c1O	–	-12% (active)	-22.4% (active)	-9.8% (active)	32.3%	-8.2% (active)	8.02% (active)	-17.1% (active)	1.78% (active)	-14.6% (active)	23.5%	-10.5% (active)	11%	6.11% (active)	9.67% (active)	-71% (active)	-14.2% (active)	-7.5% (active)	33.7%	96.9%
O=c1[nH]c2ccc([N+](=O)[O-])cc2c(=O)o1	117%	106%	107%	101%	–	105%	102%	104%	108%	99%	113%	113%	102%	106%	92.8%	95.3%	100%	99.9%	105%	–
Cc1cc(NC(=O)NCc2ccc(N3C(N)=NC(N)=NC3(C)C)cc2)ccc1S(=O)(=O)F	42.7%	56.9%	58.5%	–	31.6%	27.9%	19.5%	–	29.5%	62.2%	11.3%	56%	34.3%	32.7%	–	21%	11.6%	16.7%	57.4%	–
CCOC(=O)N1CC1	110%	108%	99.2%	106%	98.6%	97.8%	103%	101%	96.5%	96.3%	97.5%	90.8%	98.4%	96.3%	88.1%	101%	88.4%	92.7%	103%	–
CNCc1cccnc1	111%	124%	126%	121%	104%	95.5%	112%	105%	117%	108%	85.7%	104%	115%	99.6%	89%	106%	108%	98.2%	120%	–
CC(=O)O[C@@H]1CC[C@]2(C)[C@H]3CC[C@]4(C)C(=O)CC[C@H]4[C@@H]3C[C@@H]3SC(N)=N[C@@]32C1	79.2%	55.4%	68.2%	79.7%	73.9%	42.7%	51.3%	67.1%	41.1%	35.2%	10.2%	73.2%	54.7%	37%	71%	32.5%	38.2%	66.3%	72.2%	–
CCCCN(CCCC)P(=O)(Oc1ccccc1)Oc1ccccc1	–	119%	69.3%	55.8%	84%	64.5%	100%	70.4%	52.3%	68.1%	39.1%	50.9%	60.1%	53.1%	38.6%	67%	60.1%	67.7%	94.1%	46.2%
COc1ccc(/C=C\c2cc(OC)c(OC)c(OC)c2)cc1NC(=O)/C=C/c1ccc(OC)c(OC)c1	15.9%	51.7%	58.6%	-15.1% (active)	41.7%	5.37% (active)	2.69% (active)	73.9%	23.4%	29.7%	15.7%	16%	36.6%	35.4%	31.7%	5.07% (active)	36.6%	30.8%	51.8%	–
COc1ccc(/C=C/c2cc(OC)c(OC)c(OC)c2)cc1NC(=O)/C=C/c1ccc(F)cc1	10.1%	42.7%	56.1%	-19.1% (active)	45.2%	-2.11% (active)	-0.885% (active)	59.3%	13.4%	25.2%	9.9% (active)	3.26% (active)	33.5%	36.8%	28.7%	7.06% (active)	35.5%	39%	47.2%	–
CC(=O)OC[C@]1(C)C=C2C(=O)[C@](C)(O)C3(CC3)C(C)=C2[C@H]1OC(=O)N(C)CCN(C)C(=O)OC(C)(C)C	3.6% (active)	-44% (active)	4.31% (active)	-68.2% (active)	7.08% (active)	6.27% (active)	-37.1% (active)	33.7%	-29.4% (active)	3.65% (active)	0.176% (active)	-15.1% (active)	8.79% (active)	4.09% (active)	-21.4% (active)	-74.4% (active)	-52% (active)	-6.97% (active)	-4.04% (active)	–
O=C([O][Hg][CH2]C1COCC([CH2][Hg][O]C(=O)c2ccccc2)O1)c1ccccc1 (stereo not given)	–	-80.5% (active)	105%	87.5%	104%	96.8%	113%	-69.4% (active)	71.7%	-83% (active)	50.4%	92%	102%	58.9%	91.9%	102%	91%	11.4%	115%	4.71% (active)
CC1(C)N=C(N)N=C(N)N1c1ccc(CCC(=O)Nc2ccc(S(=O)(=O)F)cc2)c(Cl)c1	40.2%	83.1%	51.7%	–	28.1%	30%	11.9%	–	23.4%	48%	15.5%	59.4%	42%	35%	–	22.2%	16.9%	15.3%	50.4%	–
O=C1C=C2C(=CCOC2O)O1 (stereo not given)	9.48% (active)	-28.5% (active)	66%	-74.8% (active)	3.53% (active)	89%	-33.6% (active)	-22.1% (active)	-18.9% (active)	-8.81% (active)	-24.3% (active)	–	84.1%	74.8%	33.9%	78.7%	-14.2% (active)	1.42% (active)	37.7%	–
Cc1cc(N(CCCl)CCCl)ccc1C=Nc1cccnc1	–	62%	98.4%	59.7%	80.4%	36.7%	53.5%	61.8%	79.5%	84.4%	91.6%	60.2%	81.2%	76.1%	63.1%	77.5%	46.6%	71.6%	97.5%	63.1%
Cc1c2cc(Cl)c3ccccc3c2c[n+]2ccccc12	78.3%	-16.2% (active)	82.5%	–	-36.3% (active)	18.3%	26.3%	–	47.5%	103%	88.9%	-15.7% (active)	-26.3% (active)	0.443% (active)	–	-43.5% (active)	29.1%	84.6%	-27.2% (active)	–
COc1cccc2c1c(C(=O)C(=O)Nc1ccn[nH]1)cn2Cc1ccc(F)cc1	104%	112%	109%	99.8%	100%	143%	99.5%	104%	101%	106%	105%	90.1%	107%	103%	98.3%	106%	92.1%	103%	110%	–
COC(=O)[C@@H](NC(=O)c1cn(CCC2CCCCC2)c2ccccc12)C(C)(C)C	81.7%	106%	70.1%	83.9%	68.5%	60.2%	88.1%	73%	59.4%	59.9%	69%	71.2%	97.5%	72.6%	49.7%	–	38.1%	54.2%	85.8%	–
N#CC1(C#N)C(c2ccc(N(CCCl)CCCl)cc2)OC23CCCCC2C1(C#N)C(=N)O3 (stereo not given)	56.4%	96.9%	95.3%	73.9%	69.6%	108%	85%	87.9%	93.9%	90.6%	106%	63.3%	84.4%	75.8%	74.8%	83.3%	53.2%	68.6%	111%	–
COc1ccc(N(CC(=O)NCCC[Te]c2ccccc2)C(=O)CCSC2=C(C)C(=O)c3ccccc3C2=O)cc1	-10.1% (active)	-11.7% (active)	-61.6% (active)	-26.5% (active)	3.17% (active)	-50.1% (active)	-62.6% (active)	0.434% (active)	-38.3% (active)	-15.7% (active)	1.86% (active)	13.2%	-12.4% (active)	-42.7% (active)	0.627% (active)	-96.7% (active)	-25.4% (active)	-50.1% (active)	-18.1% (active)	–
COc1ccc(/C=C\c2cc(OC)c(OC)c(OC)c2)cc1NC(=O)/C=C/c1cc(OC)c(OC)c(OC)c1	95.2%	58%	63.9%	1.99% (active)	61.1%	12.5%	44.5%	70.6%	31.6%	46.5%	34.2%	30.6%	61.8%	57%	36%	1.74% (active)	31.4%	46.3%	44%	–
ClCCN(CCCl)c1ccc(/C=N\N=C\c2ccc(N(CCCl)CCCl)cc2)cc1	42.4%	109%	64.9%	–	40.7%	10.7%	1.3% (active)	31%	12.9%	37.3%	39.3%	72.1%	69.2%	47.4%	34.3%	49.7%	24.5%	10.7%	–	–
CC[C@H](C)[C@@H]1OC(=O)C(C)(C)[C@H](O)[C@H](Cc2ccccc2)OC(=O)[C@H](C(C)C)OC(=O)[C@@H](NC(=O)c2cccc(NC=O)c2O)[C@@H](C)OC1=O	62.7%	77.4%	59.1%	87.1%	62.1%	28%	52.8%	32.3%	62.8%	36.2%	48.4%	63.9%	49.5%	41.2%	43.9%	–	–	38.1%	–	–
